The values that follow come from PubChem BioAssay (Tox21).

“And” between values parts separate entries of the source, which are not always exact repeats. Identical values can stand only once. Results filed as inconclusive are left out. A number with no mark means an inactive call. The source made the active and inactive calls. Calls come from the whole dose curve.
% is set by controls: 0 for no effect and ±100 for the full control effect; potency is the fitted concentration of half-maximal effect.

A short description of the experiment: qHTS assay for small molecule agonists of the antioxidant response element (ARE) signaling pathway - cell viability counter screen (AID 743203). Note: nearly all actives have a fitted effect of over 55% in size. Particulars: ARE-bla HepG2 viability, CellTiter-Glo luminescence, 16 h; series mostly up to 73.3 µM; viability change, negative = cytotoxic: at the top concentration. The source says:
National Center for Advancing Translational Sciences [NCATS]
NIH Chemical Genomics Center [NCGC]
U.S. Environmental Protection Agency [EPA]
National Institutes of Environmental Health Sciences [NIEHS]
National Toxicology Program [NTP]
U.S. Food and Drug Administration [FDA]
Oxidative stress has been implicated in the pathogenesis of a variety of diseases ranging from cancer to neurodegeneration. The antioxidant response element (ARE) signaling pathway plays an important role in the amelioration of oxidative stress. The CellSensor ARE-bla HepG2 cell line (Invitrogen) can be used for analyzing the Nrf2/antioxidant response signaling pathway. Nrf2 (NF-E2-related factor 2) and Nrf1 are transcription factors that bind to AREs and activate these genes. The CellSensor ARE-bla Hep G2 cell line contains a beta-lactamase reporter gene under control of the Antioxidant Response Element (ARE) stably integrated into HepG2 cells. The activation of the report gene under culture conditions can be detected by fluorescence intensity. This cell line has been used to screen the Tox21 10K compound library to identify agonists that induce oxidative stress. The cytotoxicity of the Tox21 compound library against the ARE-bla cell line was tested in parallel by measuring the cell viability using CellTiter-Glo assay (Promega, Madison, WI) in the same wells.
Tox21 Assay Protocol Summary:
ARE-bla HepG2 cells were dispensed at 2,000 cells/5 ul/well in 1536-well white wall/solid bottom plates using a Multidrop Combi (ThermoFisher Scientific, Waltham, MA) dispenser. After the assay plates were incubated at 37C/5% CO2 for 5 hrs, 23 nL of compounds dissolved in DMSO, positive controls or DMSO only was transferred to the assay plate by a pintool work station (Kalypsys, San Diego, CA). The plates were incubated at 37C/5% CO2 for 16 hrs, followed by addition of 4 ul/well of CellTiter-Glo reagent into the assay plates using a Flying Reagent Dispenser (Aurora Discovery, San Diego, CA). After 30 min incubation at room temperature, the luminescence intensity in the assay plates was measured using a ViewLux (PerkinElmer, Shelton, CT) plate reader.
Take `Cc1ccc(C(=O)O)cc1`: the “viability change, negative = cytotoxic” value is -2.98% [at 94.8 µM].

With `CN1CCCCC1CCN1c2ccccc2Sc2ccc(S(C)=O)cc21` (stereo not given), the “viability change, negative = cytotoxic” value was -0.122%.

With `Oc1cc(Cl)cc(Cl)c1Cl`, the “viability change, negative = cytotoxic” value was -20.4% [at 94.8 µM]. The same measure, in the same setting: to `C=CCCC(=O)/C=C/C1C(C)=CCCC1(C)C` (stereo not given) belongs 7.28%; to `OC/C=C/CO`, -5.62%.

For the compound `Cc1c2ccccc2c(C)c2c1ccc1ccccc12`, the Potency is 24.3 µM (active). Take `CCCC(=O)OC(C)(C)Cc1ccccc1`: the “viability change, negative = cytotoxic” value was 4.94%.

`CCCCC/C=C\C/C=C\CCCCCCCC(=O)O`: the “viability change, negative = cytotoxic” value was 2.32%. Still for that read-out and setting: to `CCOC(=O)NNc1ccc(N(CC)CC(C)O)nn1` (stereo not given) belongs 9.57%.

For `C=C(C)c1cccc(C(=C)C)c1`, the “viability change, negative = cytotoxic” value is -0.81%. Consider `CC(=O)c1ccc(C(C)=O)cc1`, for which the “viability change, negative = cytotoxic” value is 0.752% [at 94.8 µM]. Consider `O=c1oc2cc(O)ccc2c2oc3cc(O)ccc3c12`, for which the “viability change, negative = cytotoxic” value is 2.76%. On the same count and under the same terms, to `[Cl][Pt-2]([Cl])([Cl])[Cl]` belongs 0.515% [at 94.8 µM]; to `CC(C)(C)CC(C)(C)c1ccc(Nc2ccc(C(C)(C)CC(C)(C)C)cc2)cc1`, 7.42% [at 8.36 µM]. Same read-out and setting: to `COC(=O)c1ccccc1OC` belongs 8.66%; to `Nc1ccc(NCCO)c([N+](=O)[O-])c1`, 3.68%; to `CCCCOC(=O)CO`, -5.62%.

As to `OC1CCCc2ccccc21` (stereo not given), the “viability change, negative = cytotoxic” value was 5.59% [at 94.8 µM]. Still for that read-out and setting: the result for `Cc1ccc(C(C)C)cc2c(C)ccc1-2` reads 16.4%; that for `COC1=C(OC)C(=O)C(CCCCCCCCCCO)=C(C)C1=O`, -1.47%; that for `CNC(=O)c1ccccc1Sc1ccc2c(/C=C/c3ccccn3)n[nH]c2c1`, -11.4%. On to `O=C1NC(=O)[C@@H]2CC=CC[C@H]12`, for which the “viability change, negative = cytotoxic” value is -6.29%. Still for that read-out and setting: to `C[C@H]1NCc2cc(-c3ccc4c(=O)c(C(=O)O)cn(C5CC5)c4c3OC(F)F)ccc21` belongs 4.67% [at 34.3 µM]; to `O=C(O)CN(CCN(CC(=O)O)CC(=O)O)CC(=O)O`, -5.36% [at 3.74 µM]. With `COCCOc1cc2cc(C(=O)NC3CCN(C(C)C)CC3)n(CC(=O)Nc3ccc(Cl)cn3)c2cn1`, the “viability change, negative = cytotoxic” value was -11.4%.

For the compound `CCCCCCCCCCCCCCCC[N+](C)(C)CC`, the Potency was 54.6 µM (active).

`COc1cccc2c1C(=O)c1c(O)c3c(c(O)c1C2=O)C[C@@](O)(C(C)=O)C[C@@H]3O[C@H]1C[C@H](N)[C@H](O)[C@H](C)O1`: the Potency was 8.69 µM (active) and 13.3 µM (active). On to `O=S(=O)(O)c1ccc(Nc2nc(Nc3ccc(/C=C/c4ccc(Nc5nc(Nc6ccc(S(=O)(=O)O)cc6)nc(N(CCO)CCO)n5)cc4S(=O)(=O)O)c(S(=O)(=O)O)c3)nc(N(CCO)CCO)n2)cc1`, for which the “viability change, negative = cytotoxic” value was -8.38%. For `CCCCOC(=O)CC`, the “viability change, negative = cytotoxic” value is -4.12%.

On to `CC(C)=CCNc1ncnc2c1ncn2[C@@H]1O[C@H](CO)[C@@H](O)[C@H]1O`, for which the Potency was 5.96 µM (active). Regarding `COC(=O)c1ccccc1C`, the “viability change, negative = cytotoxic” value was 5.38%. As to `Cc1cc(C)c(/C=C2\C(=O)Nc3ccccc32)[nH]1`, the “viability change, negative = cytotoxic” value was -7.23%.

Regarding `CCCCC(CC)COC(=O)CCCCC(=O)OCc1ccccc1` (stereo not given), the “viability change, negative = cytotoxic” value was -4.27%. The same measure, in the same setting: the result for `OC[C@@H](O)[C@@H](O)CO` reads 3.65%; that for `CCCCCCC1CCCC(=O)O1` (stereo not given), 0.825%.

With `Fc1ccc(C(c2ccc(F)cc2)N2CCNCC2)cc1`, the Potency is 16.8 µM (active).

Turning to `CCCCCCCCCCOC(=O)c1ccccc1C(=O)OCCCCCCCC`, the “viability change, negative = cytotoxic” value was 7.57%. In the case of `Cc1c(N)cccc1C(F)(F)F`, the “viability change, negative = cytotoxic” value is -2.18%.

`CC(=O)[C@H]1CC[C@H]2[C@@H]3CCC4=CC(=O)CC[C@]4(C)[C@H]3CC[C@]12C`: the “viability change, negative = cytotoxic” value was -0.0999%.

For the compound `C[C@@H](O)[C@H](N)C(=O)O`, the “viability change, negative = cytotoxic” value is -10.8% [at 34.3 µM].
